Mdm2 MdmX PPI: inhibitors of human Mdm2/MdmX interaction; O15151+Q00987; SaOS-2 split-luciferase Mdm2/MdmX complementation, luminescence; inhibition, % at 8 µM; 330,000 tested, 3% active;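 active means inhibition of at least 50% at 8 µM in the primary screen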
aSyn 5UTR inh: 5' untranslated region of α-synuclein, MLPCN primary screen; alpha-synuclein 5'UTR reporter, inhibitor activity; inhibition, % (tested at 7.5 µM); 300,000 tested, 0.82% active; AID 1813; in the data active means inhibition above about 60%;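 further: H4 neuroglioblastoma cells stably carrying SNCA 5'UTR luciferase fusion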
KLF5 inhibitor: suppresses KLF5 promoter-driven expression; DLD-1 KLF5 promoter-luciferase reporter, luminescence; 290,000 tested, 0.23% active; inhibition, % at 5 µM;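 active means inhibition above a per-plate limit of that plate's mean compound inhibition plus 3 SD, cut at about 60% in these data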;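 further: higher means less KLF5 promoter-driven luciferase light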
697 NFkB inh: inhibitors of the PMA/ionomycin-induced NF-kB reporter in 697 B cells; 697 B-cell NF-kB luciferase reporter, 16 h; inhibition, % at 4 µM; 330,000 tested, 0.33% active; in the data active means inhibition above about 35%
Gli-Sufu block: Gli-Sufu pathway antagonism | inhibition, % at 5 µM | AID 588413 | Sufu-KO-LIGHT fibroblasts, Gli luciferase reporter luminescence | 340,000 tested, 0.74% active;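 active means inhibition above about 55%, limit read from the data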
Jurkat NFkB inh: inhibitors of the PMA/ionomycin-induced NF-kB reporter in Jurkat cells; inhibition, % at 4 µM; PMA/ionomycin-induced NF-kB luciferase reporter, luminescence; 330,000 tested, 0.53% active; in the data active means inhibition above about 50%
Mdm2-MdmX conf: human Mdm2/MdmX binding inhibition, confirmed | AID 489028 | inhibition, % at 8 µM | 10,000 tested, 55% active | shares compounds with Mdm2 MdmX PPI | luminescent assay; in the data active means inhibition above about 40%
FLuc counter: counter-screen for Mdm2/MdmX inhibitors: full-length luciferase; inhibition, % at 8 µM; SaOS-2 full-length luciferase counterscreen, luminescence; AID 504607; 6,200 tested, 77% active; shares compounds with Mdm2 MdmX PPI;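 active means mean inhibition at 8 µM reaching about 37%, which flags the compound as non-specific, limit read from the data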;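 further: p53-null SaOS-2 cells with luciferase driven by a doxycycline-inducible promoter; compound on cells about two nights before reading with doxycycline added after day one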
Large screens that a line does not name were inactive (follow-up assays come after a bar, where shown). Rows were chosen to be rich in hits. Some 4.1% of all compounds tested hit in one or more screens of this group.

CN(C)S(=O)(=O)c1ccc(Cl)c(NC(=O)CSc2nc3c(cc2C#N)C(=O)CC(C)(C)C3)c1	none
COc1ccccc1CN(C)C(=O)c1cc(-c2cc(OC)c(OC)c(OC)c2)nc2ccccc12	Mdm2 MdmX PPI 78 | Mdm2-MdmX conf 77 | FLuc counter 50
COC(=O)/C=C/c1ccc(OC(=O)OC)c(OC(=O)OC)c1	none (no result: Mdm2 MdmX PPI, 697 NFkB inh, Jurkat NFkB inh)
Cc1ccc(S(=O)(=O)c2nc(S(C)(=O)=O)sc2N2CCC(C)CC2)cc1	Mdm2 MdmX PPI 53 | Mdm2-MdmX conf inactive
Cc1ccc(NC(=O)C2CCN(S(=O)(=O)c3ccc4c(c3)NC(=O)C(C)S4)CC2)cc1Cl (stereo not given)	Mdm2 MdmX PPI 61, Gli-Sufu block 60 | Mdm2-MdmX conf inactive
Cc1cc(C)c(S(=O)(=O)Nc2cccc(/C=C/C(=O)O)c2)c(C)c1	none
CCN1CCN(c2ccc(S(=O)(=O)N3CCCCC3)cc2NC(=O)c2cc3ccccc3o2)CC1	Mdm2 MdmX PPI 61.5 (no result: KLF5 inhibitor) | Mdm2-MdmX conf inactive
CCN(C(=O)COC(=O)c1cccc(NS(=O)(=O)c2ccc(F)c(F)c2)c1)C1CCS(=O)(=O)C1 (stereo not given)	none (no result: Gli-Sufu block)
COc1ccccc1-c1nnc2sc(-c3cnccn3)nn12	none
COc1cc(/C=C(/C(=O)c2cccs2)c2nc3ccccc3[nH]2)cc(OC)c1O	Mdm2 MdmX PPI 91.4 | Mdm2-MdmX conf 90.5 | FLuc counter 61.6
CCN1CCN(c2ccc(S(=O)(=O)N3CCCCC3)cc2NC(=O)/C=C/c2cccc(OC)c2OC)CC1	Mdm2 MdmX PPI 75.3 | Mdm2-MdmX conf 49.8 | FLuc counter 77.2
COc1ccc(CC(=O)O/N=C(\N)Cc2ccc(OC)cc2)cc1	none
CCN(CC)CCNC(=O)CCc1c(C)nc2c(c(C)nn2-c2ccc(C)c(C)c2)c1C	Mdm2 MdmX PPI 58 | Mdm2-MdmX conf 44 | FLuc counter 48
Cc1ccc([N+](=O)[O-])cc1Nc1nc(N2CCCC2)nc(N2CCCC2)n1	none
CCN(CC)S(=O)(=O)c1cc(NC(=O)C(C)OC(=O)c2[nH]c(C)c(C(C)=O)c2C)ccc1C (stereo not given)	Mdm2 MdmX PPI 51 | Mdm2-MdmX conf 41 | FLuc counter 43
COc1ccc(CCNC(=O)CSc2nn(-c3ccccc3)c(=S)s2)cc1	none
CC(NCCCOc1cccc2ccccc12)c1ccccc1 (stereo not given)	Mdm2 MdmX PPI 58 | Mdm2-MdmX conf inactive
COc1cc(-c2nc3ccccc3s2)ccc1O	none
COCC(C)n1c(SCc2cc(=O)n3cc(C)ccc3n2)nc2ccccc2c1=O (stereo not given)	Mdm2 MdmX PPI 51, aSyn 5UTR inh 64 | Mdm2-MdmX conf inactive
Cc1ccc(S(=O)(=O)N2CCCCC2)cc1NC(=O)Cn1ncc(Cl)c(Cl)c1=O	Mdm2 MdmX PPI 97 (no result: aSyn 5UTR inh, KLF5 inhibitor) | Mdm2-MdmX conf 99 | FLuc counter 55
Cc1cccc(NC(=O)c2nc[nH]c2C(=O)Nc2ccccc2[N+](=O)[O-])c1	Mdm2 MdmX PPI 51.4 | Mdm2-MdmX conf inactive
Cc1cc(C)c(C#N)c(SCC2COc3ccccc3O2)n1 (stereo not given)	none
O=C(Nc1ccc(OC(F)(F)F)cc1)c1[nH]ncc1[N+](=O)[O-]	none
C[C@H]1CN([C@@H](C)CO)C(=O)c2cccc(NC(=O)Nc3ccc(C(F)(F)F)cc3)c2O[C@@H]1CN(C)S(=O)(=O)c1ccc(Cl)cc1	Mdm2 MdmX PPI 58 (no result: aSyn 5UTR inh, KLF5 inhibitor) | Mdm2-MdmX conf inactive
COc1cc(NC(=O)c2ccc(C)cc2C)ccc1NC(=O)c1cc2ccccc2o1	Mdm2 MdmX PPI 84 | Mdm2-MdmX conf 62 | FLuc counter 39
Cc1cc(SCC(=O)NCC(c2cccs2)N2CCOCC2)c(C)cc1Br (stereo not given)	none (no result: KLF5 inhibitor)
CCCC(=O)NC(c1cccs1)c1cc(Cl)c2cccnc2c1O (stereo not given)	Mdm2 MdmX PPI 81.6, aSyn 5UTR inh 99.4 | Mdm2-MdmX conf 68.7 | FLuc counter inactive
COc1cc(/C=C(\NC(=O)c2ccccc2)C(=O)N2CC3CC(C2)c2cccc(=O)n2C3)cc(OC)c1OC (stereo not given)	none

Screening data from PubChem BioAssay.
